From PubChem
Shown are actives, neighbours in structure and some others; about 19% of the full set was active somewhere.
HT1080 IDH1KD tx – qHTS for induction of synthetic lethality in tumor cells producing 2HG: qHTS for the HT-1080-IDH1KD cell line | HT-1080 IDH1 knockdown viability, ATP luminescence, 48 h | Potency, µM (series often up to 46.1 µM), inactives show at the highest dose activity, negative = toxicity, most hits filed as cytotoxic | 2% of 360,000 active | AID 686971, 2013;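 note: potency is the fitted concentration of half-maximal effect; 0% = DMSO wells and -100% = cell-free medium wells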
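IDH1KD HT-1080 cells, 750/well, RPMI + 5% FBS; compound pinned after 2 h settling; 48 h, 37 °C; CellTiter-Glo luminescence; % activity normalised to DMSO and no-cell wells; curves fitted, classed by r2 and efficacy.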
DT40 TDP1 CPT – qHTS for Inhibitors of human tyrosyl-DNA phosphodiesterase 1 (TDP1): qHTS in cells in presence of CPT; chicken DT40 Tdp1-/-;hTDP1 cells + 20 nM CPT, ATP luminescence, 48 h; Potency, µM (highest dose often 46.2 µM), for the others: top-dose activity change, negative = growth inhibition, actives largely listed as inhibitors; 12% of 420,000 active; note: potency is the fitted concentration of half-maximal effect; nearly all actives have a fitted effect of over 55% in size
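Chicken DT40 Tdp1-/- cells stably complemented with human TDP1 were seeded at 400 cells/well in medium containing 20 nM camptothecin, exposed to pin-transferred compounds, and grown at 37 °C for at least 48 hr. Viability was read as ATP luminescence.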
HT1080-NT tox – qHTS for induction of synthetic lethality in tumor cells producing 2HG: qHTS for the HT-1080-NT fibrosarcoma cell line | HT-1080-NT fibrosarcoma viability, CellTiter-Glo ATP luminescence, 48 h | AID 686970, 2013 | Potency, µM (top dose mostly 46.1 µM), without a hit: at the top dose activity, negative = less viability, actives largely listed as cytotoxic | 1.6% of 360,000 active;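 note: NT is the 2HG producing partner of a matched IDH1 knockdown line; potency is the fitted concentration of half-maximal effect; 0% = DMSO-treated cells and -100% = media-only wells without cells; nearly all actives have a fitted effect of over 55% in size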
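HT-1080-NT fibrosarcoma cells (2HG-overproducing), 750 cells/well in RPMI with 5% FBS, dosed after 2 h and incubated 48 h at 37C. CellTiter-Glo luminescence normalized to DMSO and no-cell wells; concentration-response curves fitted and classed.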
IL-1B inflam inh – qHTS for Inhibitors of Inflammasome Signaling: IL-1-beta AlphaLISA Primary Screen; THP-1 LPS/ATP IL-1B secretion, AlphaLISA, 16 h; stronger effect = lower value; activity change, % at 57.5 µM; 4.7% of 360,000 active; AID 743279, 2014; in the data active = activity change below about -50%; inconclusive = mostly about -30% to -49%
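THP-1 cells pretreated 1 hr with compounds (up to 57.5 uM final), then stimulated with LPS (250 ng/mL final) plus ATP (1.25 mM final); secreted IL-1B measured by AlphaLISA after 16 hr, decreased signal indicating inhibition.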
uPA generation – qHTS for Inhibitors of Cell Surface uPA Generation | cell surface uPA generation assay, qHTS | Potency, µM (series often up to 38.3 µM), inactives show at the top dose activity change, negative = inhibition, actives largely listed as inhibitors | 0.31% of 330,000 active; active = well fitted inhibition curve with a large enough effect; inconclusive = small, poorly fitted or top-dose-only effect; inactive = no such curve, though single readings can be large or run the other way; tested in mouse RAW 264.7 cells; note: potency is the fitted concentration of half-maximal effect; nearly all actives have a fitted effect of over 55% in size
TDP1 cell noCPT – qHTS for Inhibitors of human tyrosyl-DNA phosphodiesterase 1 (TDP1): qHTS in cells in absence of CPT | DT40 Tdp1-/- hTDP1 cells, no CPT, ATP luminescence, 48 h | Potency, µM (series often up to 46.2 µM), without a hit: at the top dose activity change, negative = growth inhibition, hits mostly inhibitors | 15% of 420,000 active; note: potency is the fitted concentration of half-maximal effect; nearly all actives have a fitted effect of over 55% in size
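Chicken DT40 Tdp1-/- cells complemented with human TDP1, screened without camptothecin (DMSO vehicle only), 400 cells/well. Compounds pin-transferred, cells incubated at 37 °C for at least 48 hr. Growth read as ATP-dependent luminescence (CellTiter-Glo, 30 min at RT).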
Active calls of the source: *; ? = inconclusive; nt = no result shown. Unless noted, calls come from the whole dose curve; as a rule, active = well fitted curve in the direction sought with a large enough effect; inconclusive = small, poorly fitted or top-dose-only effect, or another doubt; inactive = no such curve, though single readings can be large; an effect the other way counts as inactive or inconclusive. Unless noted, % is set by controls: 0 for no effect and ±100 for the full control effect.

SMILES | HT1080 IDH1KD tx | DT40 TDP1 CPT | HT1080-NT tox | IL-1B inflam inh | uPA generation | TDP1 cell noCPT
Cc1[nH]c2ccccc2c1/C=C/c1cnc2ccccc2n1 | nt | ? | nt | nt | nt | 13µM*
CC(=O)c1c(C)[nH]c(C(=O)CSc2nc3ccc(C)cc3[nH]2)c1C | -12% | ? | 0% | 29 | 7% | 15µM*
CCCSCCCNC(=O)C1CCCN(c2nn3cc(-c4ccc(OC)cc4)nc3s2)C1 (configuration not stated) | nt | 21µM* | nt | nt | nt | 13µM*
CCc1ccc2oc(C(=O)N(Cc3ccc(N(C)C)cc3)Cc3ccco3)c(C)c2c1 | nt | 0.73µM* | nt | nt | nt | 16µM*
Cc1ccc(S(=O)(=O)N2CCN(c3nc(-c4cccs4)nc4ccccc34)CC2)cc1 | 9% | ? | 25% | nt | nt | 11µM*
Cc1ccc(C(=O)Nc2nc(-c3ccco3)c(-c3ccco3)s2)o1 | -4% | 8.2µM* | -11% | -57* | -4% | 21µM*
COC(=O)c1ccc(/C=N/n2c(C)nc3ccccc3c2=O)cc1 | 8% | -12% | 0% | -11 | -10% | ?
COc1cc(C2Nc3ccc4ccccc4c3C3=C2C(=O)CC(C)(C)C3)ccc1OC(C)C(=O)O (configuration not stated) | 1% | -22% | 4% | 14 | 4% | 26%
O=C(CNS(=O)(=O)c1c(F)cccc1F)NC1CCCc2ccccc21 (configuration not stated) | -7% | -13% | 6% | 3 | 4% | -16%
Cc1c(CCNC(=O)c2ccc(Br)o2)sc2nc(-c3ccc(Cl)cc3)nn12 | nt | 18µM* | nt | nt | nt | 23µM*
COc1cc(/C=N/n2c(-c3ccccc3)n[nH]c2=S)ccc1O | 2% | 1% | 5% | 81 | -10% | -13%
C=CC[C@H](CC(=O)NCCO)C(=O)N[C@@H](COC(=O)[C@H](CC=C)CC(=O)OC(C)(C)C)Cc1ccccc1 | -1% | ? | -1% | 15 | -4% | -20%
CCOc1ccccc1N1CCN(CC(=O)N(C)CC(=O)Nc2ccccc2CC)CC1 | -3% | -8% | 1% | -7 | nt | -20%
CCN1CCN(C(=S)Nc2ccccc2Cl)CC1 | 7% | 11µM* | 3% | -3 | 0% | ?
Cc1ccc(CN2CCSc3ccc(C(=O)NC4CCCC4)cc32)cc1 | -1% | 16µM* | -1% | -10 | -3% | ?
Cc1nc2ccccn2c1-c1ccnc(=S)[nH]1 | -7% | 5.8µM* | -8% | 0 | 1% | 23µM*
CN(C)c1ccc(N/C=C/C(=O)c2ccccc2)cc1 | ? | 11µM* | 8.9µM* | -11 | nt | 11µM*
O=C(Nc1cccn(Cc2c(Cl)cccc2Cl)c1=O)c1ccc(Cl)cc1Cl | ? | ? | ? | -59* | nt | ?
COCCN=C1NN=C(c2ccc(C)c([N+](=O)[O-])c2)CS1 | -1% | ? | 2% | -30 | 8% | ?
CC1CCN(Cc2c(C(=O)N/N=C/c3cc(Br)ccc3O)nnn2-c2nonc2N)CC1 | 2.3µM* | 5.8µM* | 3.7µM* | 110 | 3% | 5.8µM*
CN1CCc2nc3sc(C(=O)Nc4cccc(C#N)c4)c(N)c3cc2C1 | nt | 21µM* | nt | nt | nt | 8.2µM*
COCCCNC(=O)c1cc(-c2cccnc2)nc2ccc(S(=O)(=O)N3CCC(C)CC3)cc12 | nt | -14% | nt | nt | nt | 0%
CC(C)CC1Nc2ncnc(N3CCN(c4ccccc4)CC3)c2N(Cc2ccc(Br)cc2)C1=O (configuration not stated) | -5% | 16µM* | -8% | -14 | -21% | 18µM*
COc1ccc(NC(=O)C2CCCN(c3nn4c(=O)cc(C)nc4s3)C2)cc1 (configuration not stated) | -3% | -9% | -5% | -12 | 3% | ?
CCN1C(=NCCc2cccs2)N[C@@H](c2cccs2)C(C(=O)OC)=C1C | -5% | 6.5µM* | ? | -13 | ? | 21µM*
SMILES | HT1080 IDH1KD tx | DT40 TDP1 CPT | HT1080-NT tox | IL-1B inflam inh | uPA generation | TDP1 cell noCPT
Cc1cc([N+](=O)[O-])nn1CC(=O)N1c2ccccc2CC1C (configuration not stated) | -6% | ? | -2% | 8 | -1% | -30%
Cc1ccc2c(c1)N(C(=O)CCC(=O)NCCCN1CCN(C)CC1)CC(C)O2 (configuration not stated) | 6% | 5% | -10% | -15 | -4% | 12%
Cc1ccc(N=Cc2c(O)n(-c3ccc4c(c3)OCO4)c(=O)c3ccccc23)cc1 | -3% | ? | 0% | -25 | 2% | ?
CC(C)NC(=O)N(C)C[C@@H]1OCc2cn(nn2)CCCC(=O)N([C@H](C)CO)C[C@H]1C | 14% | -1% | 25% | 14 | nt | -7%
CCOC(=O)c1ccc(NC(=S)N(CCCN2CCCCC2)Cc2ccco2)cc1 | ? | -10% | ? | -53* | -9% | ?
Cc1ccccc1N=C1NN=C(c2ccccc2F)CS1 | -24% | ? | ? | -6 | ? | ?
CC(C)(C)c1nnc(NC(=O)C2CCN(C(=O)c3ccccc3)CC2)s1 | nt | 14µM* | nt | nt | nt | ?
COc1ccc2[nH]c(=O)c(CN(C(=O)c3cccnc3)c3ccccc3)cc2c1 | 2% | -20% | 6% | -16 | 5% | -26%
COc1cccc(N2CCN(Cc3nc4scc(-c5ccccc5)c4c(=O)[nH]3)CC2)c1 | 12µM* | 5.2µM* | 13µM* | 33 | -17% | 5.2µM*
Cn1nc(C2CC2)cc1NC(=O)C1(C)CCN1C(=O)CCc1ccccc1 (configuration not stated) | 12% | -25% | 24% | 13 | nt | -20%
COc1cccc(C(=O)NNC(=S)NC2CCCCC2)c1 | 0% | 16µM* | 0% | -7 | 0% | ?
